From PubChem BioAssay (NCI)
Compounds without any hit were thinned out: in the full panel of roughly 83,000, 20% have a hit.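 Negative percent growth values reflect cell death: -40 means 40% of the cells present at the start died, and -100 means all died.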 Unmarked numbers belong to inactive results. Activity calls are given as the source filed them. How the source made its calls: active means growth percent below 10; inactive means the rest.

Legend:
Experiment in all cases: NCI-60 one-dose screen, 48 h (100 = growth as untreated, 0 = no growth, -100 = all killed)
Settings in all cases: 10 µM unless noted
DU-145 prostate = tested on: DU-145 prostate
K-562 leukemia = tested on: K-562 leukemia
MALME-3M melanoma = tested on: MALME-3M melanoma
MDA-MB-231 breast = tested on: MDA-MB-231 breast
RXF 393 renal = tested on: RXF 393 renal
SF-268 CNS = tested on: SF-268 CNS
SF-295 CNS = tested on: SF-295 CNS
SF-539 CNS = tested on: SF-539 CNS
UACC-257 melanoma = tested on: UACC-257 melanoma
M14 melanoma = tested on: M14 melanoma

Compound	growth (DU-145 prostate)	growth (K-562 leukemia)	growth (MALME-3M melanoma)	growth (MDA-MB-231 breast)	growth (RXF 393 renal)	growth (SF-268 CNS)	growth (SF-295 CNS)	growth (SF-539 CNS)	growth (UACC-257 melanoma)	growth (M14 melanoma)
Cn1ccnc1C(=O)/C=C/c1ccc(CC(=O)Nc2ccc(C(F)(F)F)cc2)cc1	7.72% (active)	6.29% (active)	77.5%	8.95% (active)	-1.43% (active)	16.4%	7.9% (active)	-36.8% (active)	77.9%	21.3%
CNC(=O)c1cc(Oc2ccc(NC(=O)Nc3cc(C(C)(C)C)nn3-c3ccc4ncccc4c3)c(F)c2)ccn1	-22.1% (active)	-7.14% (active)	-59.5% (active)	-9.49% (active)	-71% (active)	-19.8% (active)	-13.1% (active)	-66.4% (active)	-24.3% (active)	-71.4% (active)
COc1cc2c(cc1O)c(=O)n(CCN(C)C)c1c3cc4c(cc3ncc21)OCO4	-10.9% (active)	2.47% (active)	-57.6% (active)	-5.67% (active)	-51% (active)	3.41% (active)	-5.78% (active)	-35.5% (active)	-47.6% (active)	-23.3% (active)
O=C1C=CC2(NN=C(c3ccccc3)N2c2cccc(Cl)c2)c2cccc(O)c21 (stereo not given)	95.9%	23%	38.7%	68.6%	118%	72.4%	40.8%	33.9%	30.8%	53.2%
O=C(CNc1nc(-c2ccc(Cl)cc2)cs1)Nc1ccc(-c2nc3ccccc3s2)cc1	95%	96.4%	102%	84.7%	106%	90.8%	98.6%	97%	100%	88.2%
CCCS(=O)(=O)Nc1ccc(F)c(C(=O)c2c[nH]c3ncc(-c4ccc(Cl)cc4)cc23)c1F	49.3%	21.9%	11.2%	34.4%	-11.6% (active)	41.4%	7.92% (active)	23.7%	-6.6% (active)	3.85% (active)
Cc1cc(C(=O)Nc2cc(Oc3ccc4nc(NC(=O)C5CC5)cn4n3)ccc2C)n(C)n1	54.3%	7.79% (active)	-5.45% (active)	21.9%	-15.1% (active)	40.9%	52.5%	3.9% (active)	-29% (active)	-8.27% (active)
COc1cc2ncnc(Nc3ccc(O)cc3)c2cc1OC	61.3%	73%	102%	88.8%	82.3%	86.6%	98.8%	73.4%	63.7%	79.7%
CC/C(=C(\c1ccc(OCCN2CCCCCCC2)cc1)c1ccc(OC(=O)C2CCCCC2)cc1)c1ccc(Cl)cc1	108%	84.8%	94.1%	93.3%	110%	94.7%	104%	102%	87.3%	91.1%
Nc1nc(Nc2ccccc2)c(C=Nc2ccccc2)c(=O)[nH]1	103%	90.4%	103%	104%	91.7%	94%	95.5%	85.5%	93.6%	91.5%
C[C@]12O[C@H](C[C@]1(O)CO)n1c3ccccc3c3c4c(c5c6ccccc6n2c5c31)CNC4=O	3.57% (active)	4.93% (active)	-85.3% (active)	-44.2% (active)	-90.2% (active)	-45.5% (active)	-83.8% (active)	-96.6% (active)	-77.2% (active)	-56.4% (active)
COCCN1CCN(Cc2ccc(-c3n[nH]c4c3C(=O)c3c(NC(=O)NN5CCOCC5)cccc3-4)cc2)CC1	4.89% (active)	-0.714% (active)	-63.1% (active)	-18.1% (active)	-87.4% (active)	6.61% (active)	2.78% (active)	-86.2% (active)	-19.1% (active)	-52.6% (active)
CN1CCN(c2ccc(OC(F)(F)F)c(Nc3ncc4c(n3)-c3c(c(C(N)=O)nn3CCO)CC4)c2)CC1	10.2%	8.71% (active)	83.6%	32.1%	32.9%	35.6%	33.4%	3.87% (active)	47.6%	10.2%
CC(=O)c1cnc2ccc(-c3cc(Cl)c(O)c(Cl)c3)nc2c1NC1CCC(CN(C)C)CC1 (stereo not given)	-5.67% [2.5 µM] (active)	6.35% [2.5 µM] (active)	-75.7% [2.5 µM] (active)	-7.07% [2.5 µM] (active)	-75.1% [2.5 µM] (active)	-24.1% [2.5 µM] (active)	-19.2% [2.5 µM] (active)	-89% [2.5 µM] (active)	-26.4% [2.5 µM] (active)	-58.4% [2.5 µM] (active)
COc1cc2ncnc(Nc3cccc(Cl)c3F)c2cc1OC(=O)N1CCN(C)C[C@H]1C	65%	60.9%	106%	78.7%	67.9%	73.4%	83.7%	84.1%	68.8%	84.9%
Cc1cc(C(O)CN(C)C)cc2c1ccc1cc(C(C)C)ccc12 (stereo not given)	55.7%	-20.2% (active)	-77.3% (active)	-35.1% (active)	-47.8% (active)	62.2%	-66.1% (active)	71.5%	-74.4% (active)	-100% (active)
NC(=O)Nc1cc(-c2cccc(F)c2)sc1C(=O)N[C@H]1CCCNC1	-8.14% (active)	2.46% (active)	0.0893% (active)	-8.48% (active)	-89.1% (active)	-9.94% (active)	3.74% (active)	-77.5% (active)	5.95% (active)	-13.8% (active)
Nc1cc(C(F)(F)F)c(-c2cc(N3CCOCC3)nc(N3CCOCC3)n2)cn1	3.11% (active)	0.801% (active)	-60.8% (active)	-1.72% (active)	-39.7% (active)	6.65% (active)	-46.8% (active)	-57% (active)	-49.5% (active)	-62.1% (active)
COc1cc(CCc2cc(NC(=O)c3ccc(N4C[C@@H](C)N[C@@H](C)C4)cc3)n[nH]2)cc(OC)c1	37.7%	8.61% (active)	26.6%	44.2%	-10.1% (active)	39.4%	62.4%	16.9%	3.28% (active)	18%
Nc1nc(N)c2nc(-c3cccc(O)c3)c(-c3cccc(O)c3)nc2n1	80.8%	28.5%	91.3%	96.5%	70.8%	58.2%	89.8%	81.7%	65.4%	87.5%
Cc1oc2c(C(=O)N/N=C\c3ccc(O)cc3O)c[nH]c2c1C	-33.5% (active)	11.2%	5.32% (active)	30.3%	39.3%	7.45% (active)	12.3%	9.86% (active)	17.8%	-13.8% (active)
O=C(CNc1nnc(-c2ccc(Cl)cc2)o1)Nc1ccc(-c2nc3ccccc3s2)cc1	98.5%	85.6%	88.7%	98.8%	100%	77.3%	102%	97%	103%	102%
CCN1CCN(CCCN(C[C@H]2Cc3ccccc3CN2)[C@H]2CCCc3cccnc32)CC1	96.7%	63.5%	113%	77.4%	93.8%	75.9%	90.7%	94.2%	80.4%	87.3%
Cc1cc(Nc2cc(N3CCN(C)CC3)nc(Sc3ccc(NC(=O)C4CC4)cc3)n2)n[nH]1	55.7%	8.47% (active)	29.3%	37.1%	-18.7% (active)	48.6%	32.7%	9.92% (active)	18.1%	22.3%
Cc1cc(C)n(CC(=O)Nc2ccc(-c3nc4ccccc4s3)cc2)n1	103%	100%	108%	108%	129%	100%	103%	98.6%	107%	111%
CN(C)CCn1c(=O)c2c3cc4c(cc3n(CCN(C)C)c2c2ccc(Cl)cc21)OCO4	60.6%	-17.8% (active)	78.7%	31.6%	57.9%	32%	32.5%	69.9%	71.6%	50.5%
